Screening data: PubChem BioAssay, The Scripps Research Institute Molecular Screening Center
Compounds with a hit are over-represented: about 4.8% of the library has one in this group of screens.
SMARCA2 activ – activators of SMARCA2 function | activation, % at 9.1 µM | AID 652017 | MG213 cells, MMTV-luciferase reporter, dexamethasone, overnight | 370,000 tested, 1% active; in the data active = activation above about 7.8%
DAX1 inh-1 – inhibits human nuclear receptor DAX1; inhibition, % at 6.75 µM; P51843; 340,000 tested, 0.99% active; HEK293 Gal4-DAX1 luciferase reporter, luminescence;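 active = inhibition above the mean over all tested compounds plus 3 SD, cut at about 4.2% in these data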;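 also: inhibition shows as a rise in luminescence from relieved DAX1 repression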
Target sequence (P51843 207-470 limits assumed): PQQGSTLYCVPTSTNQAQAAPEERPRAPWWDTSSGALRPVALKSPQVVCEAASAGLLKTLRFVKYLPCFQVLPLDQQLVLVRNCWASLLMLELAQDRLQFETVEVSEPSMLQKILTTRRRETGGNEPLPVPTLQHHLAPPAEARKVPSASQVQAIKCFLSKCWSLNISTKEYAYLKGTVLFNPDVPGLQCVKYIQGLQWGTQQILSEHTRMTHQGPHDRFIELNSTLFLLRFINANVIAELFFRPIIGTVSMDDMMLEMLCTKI
ssDAF12 agonist – S. stercoralis DAF-12 activation, primary screen | 370,000 tested, 1% active | activation, % at 6.8 µM | HEK293 ssDAF-12/GRIP1 lit1-tk-luc reporter, luminescence; % of 3 µM dafachronic acid response;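 active = activation above the mean over all tested compounds plus 3 SD, cut at about 0.9% in these data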
hgDAF12 agonist – hgDAF-12 agonism, primary luciferase screen; HEK293 GAL4-hgDAF12 UAS-luciferase reporter, agonist luminescence; normalized to butyrate control; 370,000 tested, 1.8% active; activation, % at 6.8 µM;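 active = activation above a cutoff set at the mean of all screened compounds plus 3 SD, cut at about 10% in these data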
hcDAF-12 act – activates DAF-12 receptor from parasite H. contortus. HEK293 hcDAF-12 lit1-tk-luc reporter, luminescence; 0% DMSO, 100% Δ7-dafachronic acid. activation, % at 6.8 µM. 370,000 tested, 1.4% active;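 active = activation above the mean of all tested compounds plus 3 SD, cut at about 5.5% in these data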
DAX1 inh-2 – blocks DAX1 repression of SF-1 activated StAR promoter; HEK293T StAR-luciferase reporter, SF-1/DAX-1 repression relief; inhibition, % at 6.8 µM; 370,000 tested, 1.1% active; AID 652010;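 active = inhibition above the mean over all tested compounds plus 3 SD, cut at about 3.6% in these data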;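 also: higher inhibition means more luminescence from relief of DAX-1 repression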
LXR ag – counter-screen for hcDAF-12 agonists: agonists of human LXR-beta. shares compounds with hcDAF-12 act. HEK293 Gal4-LXR tk-luc reporter, luminescence, 24 h; normalized: DMSO 0%, positive control 100%. activation, % at 6.8 µM. 3,400 tested, under 10 active. AID 743027;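 active = mean percent activation of the reporter above a cutoff set as the average over tested compounds plus their standard deviation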
hcDAF12 ag – hcDAF-12 agonism, confirmation assay; shares compounds with hcDAF-12 act; HEK293 hcDAF-12 lit1-tk-luc reporter, luminescence; % of Δ7-dafachronic acid response; activation, % at 6.8 µM; 3,400 tested, 61% active; AID 743032;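 active = mean activation across triplicate tests above the threshold derived from the earlier primary screen, cut at about 5.5% in these data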
Each line names hits and unclear results; the compound was inactive in the other large screens (follow-up assays come after a bar, where shown).

N#C/C(=C/c1ccc(N2CCCCC2)cc1)c1cccc(F)c1	hcDAF-12 act 8.8 | LXR ag inactive | hcDAF12 ag inactive
Clc1cccc(-c2nc(-c3ccccn3)no2)c1	hcDAF-12 act 9.7 | LXR ag inactive | hcDAF12 ag 11.8
O=C(N/N=C/c1c[nH]c2ccccc12)c1sc2ccccc2c1Cl	hcDAF-12 act 9.1 | LXR ag inactive | hcDAF12 ag inactive
O=C(CN1CCCc2ccccc21)NCc1ccc(Cl)cc1	none (no result: DAX1 inh-1)
COc1ccccc1-c1nnc(SCC(=O)N2CCCC2)o1	ssDAF12 agonist 1.4, hcDAF-12 act 6.7 | LXR ag inactive | hcDAF12 ag 9.1
Cc1cc2nc(-c3ccc(Cl)cc3)c(Cc3ccsc3)n2c(C)c1Br	ssDAF12 agonist 0.9, hcDAF-12 act 6.8 (no result: DAX1 inh-1) | LXR ag inactive | hcDAF12 ag inactive
O=C(NC(=S)Nc1nc(-c2ccccc2)cs1)c1ccco1	hcDAF-12 act 7.0 | LXR ag inactive | hcDAF12 ag 7.3
CCCCN1CCN(C(=O)C2CCCN(C(=O)c3ccc4c(c3)NC(=O)CS4)C2)CC1 (configuration not stated)	none (no result: DAX1 inh-1)
Cc1ccc(SCC(=O)N2CCN(c3ccccn3)CC2)cc1	none
COc1ccc(Nc2ncnc3ccccc23)cc1	none
Cn1cccc1C(=O)C(=O)Nc1cccc(Cl)c1Cl	hcDAF-12 act 6.6 | LXR ag inactive | hcDAF12 ag 12.5
CN(C)C=Nc1ccc(Cn2cnc3nc4ccc(Cl)cc4cc3c2=O)cc1	none (no result: DAX1 inh-1)
Clc1ccc2nc(-c3ccc(Br)s3)cn2c1	ssDAF12 agonist 1.0, hgDAF12 agonist 11, hcDAF-12 act 15 | LXR ag inactive | hcDAF12 ag 19
CCOC(=O)COn1c(=O)c(-c2cc3ccccc3o2)[n+]([O-])c2ccccc21	ssDAF12 agonist 1.0, hcDAF-12 act 9.3 | LXR ag inactive | hcDAF12 ag 14
Cc1ccc2nc(-c3sc4nc(C)cc(C)c4c3N)[nH]c2c1	ssDAF12 agonist 2.3, hcDAF-12 act 17, DAX1 inh-2 4.0 | LXR ag inactive | hcDAF12 ag 24
O=C(NC(=S)Nc1nc2c(s1)CCCC2)c1ccc(C(=O)c2ccccc2)cc1	none
Cc1cccc(C)c1NC(=O)/C(C#N)=C/c1ccc(-c2ccc(C(=O)O)cc2)o1	DAX1 inh-1 4.3, hcDAF-12 act 7.0 | LXR ag inactive | hcDAF12 ag inactive
Cc1csc(SCc2nnc(-c3ccc(Cl)cc3)o2)n1	none
Cc1cccc(Cn2cc(CN3CC(N(C)CCCOC(=O)c4cc(C)cc(C)c4)CS3(=O)=O)nn2)c1 (configuration not stated)	none (no result: DAX1 inh-1)
O=C(COC(=O)c1cncc(Br)c1)Nc1ccc2c(c1)OCO2	hcDAF-12 act 7.0 | LXR ag inactive | hcDAF12 ag inactive
Cc1csc(=O)n1CC(=O)OCC(=O)Nc1cc(Cl)ccc1[N+](=O)[O-]	hcDAF-12 act 7.3 | LXR ag inactive | hcDAF12 ag inactive
Cc1nc2ccccc2nc(C)c1=NOCc1ccccc1Cl	hgDAF12 agonist 11, hcDAF-12 act 8.7 | LXR ag inactive | hcDAF12 ag inactive
CC(=O)Nc1ccc2nc(NC(=O)c3ccco3)sc2c1	hcDAF-12 act 6.7 | LXR ag inactive | hcDAF12 ag 10.0
CC1CCc2nc(/C(C#N)=C/c3cccnc3)sc2C1 (configuration not stated)	DAX1 inh-1 6.4, hgDAF12 agonist 13.3, hcDAF-12 act 7.1, DAX1 inh-2 3.8 | LXR ag inactive | hcDAF12 ag inactive
O=C(Nc1ccccc1Cl)C(=O)c1cn(CC(=O)N2CCOCC2)c2ccccc12	hcDAF-12 act 7.6 | LXR ag inactive | hcDAF12 ag 8.6
COC(=O)[C@]12C[C@H](CC(=O)NCc3ccc(OC)c(OC)c3)C(=O)N(Cc3cccc4ccccc34)C1=C[C@H](C(C)(C)C)O[C@@H]2C	none (no result: DAX1 inh-1)
CCOC(=O)c1nc2ccccc2s1	ssDAF12 agonist 1.4, hcDAF-12 act 8.8 | LXR ag inactive | hcDAF12 ag 9.3
CC(C)(C)CC(=O)NC(=S)Nc1ccccc1[N+](=O)[O-]	none
